Screening data deposited in PubChem by NMMLSC.
Only some compounds are listed: those with a hit (about 3.5% of all), similar ones and a draw of the others.
Autofluor counter: counter-screen for toxin protease inhibitors: compound fluorescence; hit rate 3.1% among 360,000; fluorescence intensity (no concentration beside the values); compound autofluorescence counterscreen, microsphere flow cytometry; hits give high values; AID 624483; in the data active means fluorescence intensity above about 16000; inconclusive means no clear call, values can overlap the other calls
BoNT F protease: BoNT F light chain protease inhibition; hit rate 0.22% among 360,000; AID 588497; inhibition, % at 10 µM; Multiplex microsphere protease cleavage assay, flow cytometry; in the data active means inhibition above about 35%, passing the limit was not always enough; inconclusive means no clear call, values can overlap the other calls
Anthrax LF inh2: blocks Bacillus anthracis lethal factor protease | P15917 | multiplex microsphere protease cleavage assay, LF | inhibition, % at 10 µM | hit rate 0.12% among 360,000
Target sequence (P15917 whole entry, looked up): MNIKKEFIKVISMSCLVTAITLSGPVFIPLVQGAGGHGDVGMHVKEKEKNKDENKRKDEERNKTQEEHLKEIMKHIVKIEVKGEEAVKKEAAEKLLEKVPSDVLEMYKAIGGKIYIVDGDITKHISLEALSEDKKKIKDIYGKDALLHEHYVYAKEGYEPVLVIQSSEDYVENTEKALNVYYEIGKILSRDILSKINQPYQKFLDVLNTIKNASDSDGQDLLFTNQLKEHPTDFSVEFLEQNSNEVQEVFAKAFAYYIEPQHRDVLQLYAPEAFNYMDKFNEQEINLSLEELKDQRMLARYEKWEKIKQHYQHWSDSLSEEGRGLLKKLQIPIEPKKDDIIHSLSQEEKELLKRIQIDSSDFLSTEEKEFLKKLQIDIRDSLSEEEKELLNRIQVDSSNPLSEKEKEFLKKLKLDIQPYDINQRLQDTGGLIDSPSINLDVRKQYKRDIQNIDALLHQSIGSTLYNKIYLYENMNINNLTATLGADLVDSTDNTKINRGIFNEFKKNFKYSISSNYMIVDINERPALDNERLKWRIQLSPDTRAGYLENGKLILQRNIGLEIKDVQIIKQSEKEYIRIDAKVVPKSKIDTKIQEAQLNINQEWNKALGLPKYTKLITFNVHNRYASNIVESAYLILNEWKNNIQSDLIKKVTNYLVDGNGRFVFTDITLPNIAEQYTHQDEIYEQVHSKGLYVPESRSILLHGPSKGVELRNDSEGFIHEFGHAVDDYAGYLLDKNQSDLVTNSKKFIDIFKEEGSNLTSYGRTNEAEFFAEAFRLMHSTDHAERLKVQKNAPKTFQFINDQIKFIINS
BoNT A protease: blocks Botulinum neurotoxin A light chain protease; inhibition, % at 10 µM; hit rate 0.17% among 360,000; multiplex microsphere protease substrate cleavage, flow cytometry
Of the large screens only hits and unclear results are named; the others gave an inactive call. Unless noted, no stated cut-off is given here; in the data, active means inhibition above about 30%; inconclusive means no clear call, values can overlap the other calls; inactive means below that.

COc1ccc(-c2nnc3ccc(SCC(=O)NCC4CCCO4)nn23)cc1 (stereo not drawn)	Autofluor counter 25334
CCCCn1c(=N)n(CC(=O)c2ccco2)c2ccccc21	none
CS(=O)(=O)c1ccc(Cl)c(NC(=O)COC(=O)CCN2C(=O)C3CC=CCC3C2=O)c1 (stereo not drawn)	none
CCOC(=O)CSc1nc2c(sc(=S)n2Cc2ccco2)c(=O)n1-c1ccc(F)cc1	Autofluor counter 16594, BoNT A protease inconclusive
Cc1nnc(SCC(=O)NC2CCCCCC2)n1C	none
C=CCn1c(SCc2ccccc2C#N)nnc1-c1ccccc1O	Autofluor counter 21434
COC(CN(C)C(=O)c1ccc2c(c1)NC(=O)c1ccccc1S2)OC	none
O=C(O)c1ccc(S(=O)(=O)Nc2ccc3c(c2)OCCO3)cc1	BoNT F protease inconclusive, Anthrax LF inh2 31
N=c1c2c(n(Cc3ccc(Cl)cc3)c3c1CCC3)CCC2	Autofluor counter 20485
COc1ccc(/C(C)=C2\SC(=S)N(CCC(=O)O)C2=O)cc1	Autofluor counter 20765
O=C(CSc1nnc(-c2ccccc2)n1-c1ccccc1)N1c2ccccc2Sc2ccccc21	Autofluor counter 21718
COc1ccc(NC(=O)C[C@H]2C(=O)N(CCc3ccccc3)C[C@@H]2c2ccc(OC)cc2)cc1	none
Cc1cccc(S(=O)(=O)c2c(N)n(/N=C/c3ccccc3)c3nc4ccccc4nc23)c1	Autofluor counter 16348
O=C(c1cccn2c(=O)c3ccc(Cl)cc3nc12)N1CCC2(CC1)OCCO2	none
CCOc1ccc(C)cc1S(=O)(=O)N1CCCCC1	Autofluor counter 21517, BoNT A protease inconclusive
CCCCNC(=O)CSc1nc2ccccc2c(=O)n1CCNC(C)=O	none
CCCNC(=O)Cn1cnc2sc(C(=O)N3CCCC(C(=O)OCC)C3)c(C)c2c1=O (stereo not drawn)	none
COC(=O)c1c(NC(=O)c2nn(C)cc2Cl)sc2c1CCCC2	Autofluor counter 20893, BoNT A protease inconclusive
Cn1nc(C(F)(F)F)c(/C=N/OC(=O)c2ccc(Cl)cc2)c1Cl	none
C=C(C)C(C)(C#CCN1CCCC1)OC(C)=O (stereo not drawn)	Autofluor counter 18876
Cc1ccn2c(C(=O)N/N=C\c3cccs3)c(C)nc2c1	Autofluor counter 21815
O=C(/C=C/c1ccccc1)N1CCCN(C(=O)/C=C/c2ccccc2)CC1	Autofluor counter 20323
CCCCn1nnc(NC(=O)CCC)n1	Autofluor counter 19212
O=C1CC(=O)N(c2ccccc2F)C(=O)N1	none
O=C1CCCc2c1[nH]c1ccc(CN3CCCCC3)cc21	Autofluor counter 23077
CCN(C(C)=O)c1nc(CSc2nnc(NC(C)C)s2)cs1	Autofluor counter 19610, BoNT A protease inconclusive
N=c1c2c(n(Cc3ccc(F)cc3)c3c1CCC3)CCCC2	none
N#Cc1c2n(c3c(=O)n(Cc4ccccc4)cnc13)CCCC2	Autofluor counter 17920
Cn1c(=O)c2c(nc(N3CCCCC3)n2CCSc2nc3ccccc3s2)n(C)c1=O	Autofluor counter 16274
COc1ccc(OC)c(N(CC(N)=O)S(=O)(=O)c2ccc(OC)c(OC)c2)c1	Autofluor counter 20080
CCc1nc2c(OCc3cccc(Cl)c3)cccn2c1N(C)C(=O)c1ccc(OC)cc1	none
CC(C)Cn1c(-c2csc3ccccc23)n[nH]c1=S	none
CC1CCCCN1C(=S)NC(=O)c1cc(Br)ccc1Cl (stereo not drawn)	none
C=C1c2ccccc2O[C@H](C(=O)OCC)[C@H]1OC	none
C=CCn1c(SCC(N)=O)nnc1-c1ccccc1O	none
O=C(Nc1c(-c2ccccc2)nc2ccccn12)c1ccccc1	none
CCOC(=O)C1=C(C)NC(=O)NC1c1ccc(F)cc1 (stereo not drawn)	none
COc1ccc(-n2nnnc2SCC(=O)Nc2nnn(C)n2)cc1	Autofluor counter 22244
O=C(c1ccco1)N1CCN(Cc2nc3ccccc3c(=O)n2-c2ccc(F)cc2)CC1	Autofluor counter 22917
Cc1cc(C)n2c(SCC(=O)Nc3ccccc3C#N)nnc2n1	none
Cc1ccc(S(=O)(=O)NCCOc2nc(N3CCOCC3)nc(N3CCOCC3)n2)cc1	Autofluor counter 21551
COc1cc(S(=O)(=O)NCc2cccnc2)ccc1F	Autofluor counter 21999
O=C(CCN1C(=O)COc2ccccc21)NCCCN1CCc2ccccc2C1	Autofluor counter 18721
Cc1nc(SCC(=O)N2CCCC2=O)c2c(C)c(C)sc2n1	none
Cc1ccccc1Nc1nc(N)nc(COC(=O)c2cccn2C)n1	none
COc1ccc2[nH]c3c(=O)n(CCCCC(=O)N4CCCC4)c(=S)[nH]c3c2c1	Autofluor counter 23557
Cc1ccc(Nc2c([N+](=O)[O-])cc(C(=O)N3CC(=O)Nc4ccccc43)cc2[N+](=O)[O-])c(C)c1	none
Cc1ccc(-n2c([S-])c(C(=O)Nc3ccc(OC(F)F)cc3)[n+]3ccc(C(=O)NCCO)cc23)cc1C	BoNT A protease 51
Cc1ccc(S(=O)(=O)Nc2ccccc2F)cc1C(=O)N1CCN(c2ccccc2O)CC1	none
CCCCC(=O)N(C)c1c(C)nc2ccc(C(=O)N3CCN(C(=O)c4ccco4)CC3)cn12	none
COCc1ccc(-c2c(-c3cc(OC)cc(OC)c3)oc(=O)c3cc(OC)c(OC)cc23)cc1	none
O=C(CSc1ccccn1)N1CCN(c2ccc(Cl)cc2)CC1	Autofluor counter 21847, BoNT A protease inconclusive
O=C(NC1CCCCC1)C1CCN(S(=O)(=O)c2cccs2)CC1	none
COc1ccc(-c2cc(C(=O)NCc3ccccc3)no2)cc1OC	Autofluor counter 21267
CC(=O)c1cc2c(cc1NC(=O)Cc1ccsc1)OCO2	none
CCc1nnc(NC(=O)CN2CC(C)OC(C)C2)s1 (stereo not drawn)	BoNT F protease 34.5
CCN(CC(=O)NC(C)(C)C)C(=O)c1cccc(S(=O)(=O)N2CC3(C)CC2CC(C)(C)C3)c1 (stereo not drawn)	none
O=C(Cn1cc([N+](=O)[O-])ccc1=O)NCC(=O)Nc1ccc(F)c(F)c1F	none
CCCN(CCC)C(=O)CC(c1ccccc1)c1ccc(C)cc1O (stereo not drawn)	Autofluor counter 22025
CCOc1cc2c3c(c1)C1(Nc4ccccc4S1)C(=O)N3C(C)(C)CC2C (stereo not drawn)	Autofluor counter 23624, BoNT A protease inconclusive
CC1(C)OC(=O)N(CCc2ccccc2)C1(C)O (stereo not drawn)	Autofluor counter 25029
Cc1ccccc1NC(=O)Cn1c(=O)n(C)c2ccccc21	Autofluor counter 21084
Cc1ccccc1OCC(=O)Nc1ccc(N2CCN(C)CC2)c(Cl)c1	none
COC(=O)c1c(NC(=O)c2ccoc2C)sc2c1CCC2	none
Cc1ccc(S(=O)(=O)N2CCN(S(=O)(=O)N3CCOCC3)CC2)cc1C	Autofluor counter 16305
COc1ccccc1C(=O)Nc1ccc2c(c1)nc(CCNC(C)=O)n2C	Autofluor counter 21508
C1CCCN(CCCCN2CCCCCC2)CC1	Autofluor counter 21776
CCN(C(=O)CSc1nnc(-c2cccc(Cl)c2)n1N)c1c(N)n(Cc2ccccc2)c(=O)[nH]c1=O	none
CC1CCCCC1Nc1ncnc2sccc12 (stereo not drawn)	none
CC(C)NC(=O)CSCc1c(F)cccc1Cl	Autofluor counter 16724
COc1ccc(/C=C(\NC(=O)c2ccco2)C(=O)NCc2ccco2)cc1	none
COc1ccc2c(c1)CCC1C2=NN(/C(C)=C\C(C)=O)C1c1ccc(F)cc1 (stereo not drawn)	Autofluor counter 34486, BoNT F protease inconclusive, Anthrax LF inh2 inconclusive, BoNT A protease inconclusive
